Measurements: PubChem BioAssay (NCATS)
“And” between values parts separate entries of the source, which are not always exact repeats. Equal values may be shown once. Inconclusive results are not listed. Entries that show only a call come without a potency. The source made the active and inactive calls. The call rests on the fitted dose curve; in most records, active means well fitted cell-killing curve with a large enough effect; inconclusive means small, poorly fitted or top-dose-only effect; inactive means flat fitted curve, though single readings scatter.

Test: Cell Viability - LYMP2-007 (AID 979);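 further: cells exposed to compound for 24 h before reading; nearly all actives have a fitted effect of over 60% in size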
Conditions: LYMP2-007 lymphoblastoid cell viability; series mostly up to 92.2 µM
Excerpt: NIH Chemical Genomics Center [NCGC]
NIH Molecular Libraries Screening Centers Network [MLSCN]
National Institutes of Environmental Health Sciences [NIEHS]
National Toxicology Program [NTP]
We have developed a 1536-well cell-based assay for quantitative high throughput screening (qHTS) against a number of cell lines to determine in vitro cytotoxicity of small molecules. This particular assay uses a human lymphoblastoid cell line (LYMP2-007) purchased from Coriell Institute for Medical Research.
NCGC Assay Protocol Summary:
The CellTiter-Glo luminescent cell viability assay (Promega) is a homogeneous method to measure the number of viable cells in culture. The end point readout of this assay is based on quantitation of intracellular ATP, an indicator of metabolic activity, using the luciferase reaction. Luciferase catalyzes the oxidation of beetle Luciferin to oxyluciferin and light in the presence of ATP. The luminescent signal is proportional to amount of ATP present.
Using the CellTiter-Glo luminescent cell viability assay, the amount of cellular ATP was measured in the lymphoblastoid cell line with complete culture medium following compound treatment for 24 hours. The assay was performed in opaque white Kalypsys 1536-well plates. In the screen, tetraoctylammonium bromide was used as positive control. Library compounds were measured for their ability to cause acute toxicity in the cell line, as reflected by a decrease in intracellular ATP levels, in a concentration-dependent manner. […] AC50 values were determined from concentration-response data modeled with the standard Hill equation.
qHTS protocol for CellTiter Glo lymphoblastoid cellular assay
[Step] [Parameter] [Value] [Description]
1. Reagent; 5 uL; 2500 lymphoblastoid cells/well
2. Time; 5 hr; 37 C incubation
4. Controls; 23 nL; Tetraoctylammonium bromide 6.4pM to 92 uM
5. Time; 24 hr; 37 C incubation
6. Reagent; 5 uL; CellTiter Glo reagent
7. Time; 30 min; Room Temperature
8. Detection; Luminescence; Viewlux plate reader
Keywords: cell viability, cytotoxicity, lymphoblastoid cell line, luminescence, NTPHTS, NTPHTS_NCGC, NIEHS, DSSTox, MLSMR, MLSCN, NIH Roadmap, qHTS, NCGC
Potency means the concentration at half of the fitted maximal effect.

With C[C@]12CCC(=O)C[C@@H]1CC[C@@H]1[C@@H]2CC[C@]2(C)[C@@H](O)CC[C@@H]12 as the molecule, how does the Potency read?
The Potency was “inactive”.

For Clc1ccccc1Cl, which Potency is on record?
The Potency was “inactive”.

With O=C(O)C(Cl)(Cl)Cl as the molecule, how does the Potency read?
The Potency was “inactive”.

For CC(C)(C)c1cc(O)ccc1O, which Potency is on record?
The Potency was “inactive”.

With CC(C)Nc1ccc(Nc2ccccc2)cc1 as the molecule, how does the Potency read?
The Potency was 25.1 µM (active).

With CCCCCCCCOC(=O)c1ccccc1C(=O)OCCCCCCCC as the molecule, how does the Potency read?
The Potency was “inactive”.

For S=C=S, which Potency is on record?
The Potency was “inactive”.

Which Potency does the source give for NNC(N)=O here?
The Potency was “inactive”.

For Oc1cc(Cl)c(Cl)cc1Cl, which Potency is on record?
The Potency was “inactive”.

With CCCCCl as the molecule, how does the Potency read?
The Potency was “inactive”.

With CC(C)CCON=O as the molecule, how does the Potency read?
The Potency was “inactive”.

With C=CCN=C=S as the molecule, how does the Potency read?
The Potency was “inactive”.

For O=C1CCO1, which Potency is on record?
Its Potency is “inactive”.

With O=C1C=CC(=O)C=C1 as the molecule, how does the Potency read?
The Potency was 50.1 µM (active).

For O=C/C=C/c1ccccc1, which Potency is on record?
The Potency was “inactive”.

With ClC(Cl)(Cl)Cl as the molecule, how does the Potency read?
The Potency was “inactive”.

For COc1ccc2c(c1OC)C(=O)OC2C1c2cc3c(cc2CCN1C)OCO3 (stereo not given), which Potency is on record?
The Potency was “inactive”.

For O=CC=O, which Potency is on record?
Its Potency is “inactive”.

Which Potency does the source give for O=Cc1ccco1 here?
The Potency was “inactive”.

For C[C@H]1CC[C@@H]2[C@@H](C)[C@H]3[C@H](C[C@H]4[C@@H]5CC=C6CC(O[C@@H]7O[C@H](CO)[C@H](O)[C@H](O[C@@H]8O[C@H](CO)[C@@H](O)[C@H](O)[C@H]8O)[C@H]7O[C@H]7O[C@@H](C)[C@H](O)[C@@H](O)[C@H]7O)CC[C@]6(C)[C@H]5CC[C@]34C)N2C1 (stereo not given in full), which Potency is on record?
The Potency was 50.1 µM (active).

For CCOC(=O)c1ccccc1C(=O)OCC, which Potency is on record?
Its Potency is “inactive”.

With [Cl-].[Cl-].[Hg+2] as the molecule, how does the Potency read?
Its Potency is 6.31 µM (active).

For C[C@H]1CCC[C@H](O)CCCCCc2cc(O)cc(O)c2C(=O)O1, which Potency is on record?
Its Potency is “inactive”.

With [O]=[Cd] as the molecule, how does the Potency read?
The Potency was “inactive”.

For ClCC1CO1 (stereo not given), which Potency is on record?
Its Potency is “inactive”.

For COC1=CC(=O)O[C@@H](/C=C/c2ccccc2)C1, which Potency is on record?
Its Potency is “inactive”.

Which Potency does the source give for O=[N+]([O-])c1ccccc1 here?
Its Potency is “inactive”.

For ClC=C(Cl)Cl, which Potency is on record?
Its Potency is “inactive”.

For O=C1C2CC=CCC2C(=O)N1SC(Cl)(Cl)Cl (stereo not given), which Potency is on record?
Its Potency is 7.94 µM (active) and 5.01 µM (active).

For [O]=[Cr](=[O])([OH])[O][Cr](=[O])(=[O])[OH], which Potency is on record?
The Potency was 10 µM (active) and 12.6 µM (active) and 7.94 µM (active).
